Results published in the supplement of paper PMC10849652.
Targets with a hit are over-represented here; the source holds about 7,900 in all. About 0.6% of all pairs of compound and target were hits.

Experiments:
Experiment in all cases: log2 fold change, soluble protein after heating vs DMSO (PISA); higher = thermal stabilisation; K562 cells, 10 uM, 30 min; active = over 0.2 and 3.5 SD of the protein, either way, in both replicates (recomputed)
[1] = compound: COC1=CC=C(C=C1)CN2C=CC3=C2C=C(C=C3)C(=O)NO
How it was run: (§1)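 Aliquots of K562 cells (2×10^6 cells/mL) treated with 10 μM compound for 30 min were heated for 3 min over 48°C-58°C. After pooling and extraction in PBS with 0.5% NP-40 at 4°C, soluble protein from a 21,000xg, 90 min spin was quantified by TMTpro 16plex LC-MS/MS with channel sums equalised. Thermal stability is expressed against control samples, from duplicates, as a log2 fold change.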

filanesib = compound: CON(C)C(=O)N1N=C(c2cc(F)ccc2F)S[C@@]1(CCCN)c1ccccc1 [filanesib]
How it was run: as §1

zotarolimus = compound: CO[C@H]1C[C@@H]2CC[C@@H](C)[C@@](O)(O2)C(=O)C(=O)N2CCCC[C@H]2C(=O)O[C@H]([C@H](C)C[C@@H]2CC[C@H](n3cnnn3)[C@H](OC)C2)CC(=O)[C@H](C)/C=C(\C)[C@@H](O)[C@@H](OC)C(=O)[C@H](C)C[C@H](C)/C=C/C=C/C=C/1C [zotarolimus]
How it was run: as §1

idasanutlin = compound: COc1cc(C(=O)O)ccc1NC(=O)[C@@H]1N[C@@H](CC(C)(C)C)[C@](C#N)(c2ccc(Cl)cc2F)[C@H]1c1cccc(Cl)c1F [idasanutlin]
How it was run: as §1

alisertib = compound: COc1cc(Nc2ncc3c(n2)-c2ccc(Cl)cc2C(c2c(F)cccc2OC)=NC3)ccc1C(=O)O [alisertib]
How it was run: as §1

[2] = compound: COc1cc2nc(-c3cc(F)ccc3O)nc(N[C@@H]3CNC[C@H]3C(C)(C)O)c2cc1OC
How it was run: as §1

gefitinib = compound: COc1cc2ncnc(Nc3ccc(F)c(Cl)c3)c2cc1OCCCN1CCOCC1 [gefitinib]
How it was run: as §1

[3] = compound: COc1cccc2cc(-c3nc([C@H]4CC[C@H](C(=O)O)CC4)n4ncnc(N)c34)[nH]c12
How it was run: as §1

lapatinib = compound: CS(=O)(=O)CCNCc1ccc(-c2ccc3ncnc(Nc4ccc(OCc5cccc(F)c5)c(Cl)c4)c3c2)o1 [lapatinib]
How it was run: as §1

pictilisib = compound: CS(=O)(=O)N1CCN(Cc2cc3nc(-c4cccc5[nH]ncc45)nc(N4CCOCC4)c3s2)CC1 [pictilisib]
How it was run: as §1

Measured: log2 fold change

HAT1 (UniProt O14929)
inactive: [1] 0.14 | filanesib -0.049 | zotarolimus 0.075 | idasanutlin 0.055 | alisertib 0.019 | [2] 0.066 | gefitinib 0.008 | [3] -0.014 | lapatinib -0.002 | pictilisib -0.076

GREB1 (UniProt Q4ZG55)
inactive: [1] 0.448 | filanesib 0.074 | zotarolimus 0.07 | idasanutlin -0.023

FOXK1 (UniProt P85037)
UniProt P85037, sequence (P85037 whole entry, looked up): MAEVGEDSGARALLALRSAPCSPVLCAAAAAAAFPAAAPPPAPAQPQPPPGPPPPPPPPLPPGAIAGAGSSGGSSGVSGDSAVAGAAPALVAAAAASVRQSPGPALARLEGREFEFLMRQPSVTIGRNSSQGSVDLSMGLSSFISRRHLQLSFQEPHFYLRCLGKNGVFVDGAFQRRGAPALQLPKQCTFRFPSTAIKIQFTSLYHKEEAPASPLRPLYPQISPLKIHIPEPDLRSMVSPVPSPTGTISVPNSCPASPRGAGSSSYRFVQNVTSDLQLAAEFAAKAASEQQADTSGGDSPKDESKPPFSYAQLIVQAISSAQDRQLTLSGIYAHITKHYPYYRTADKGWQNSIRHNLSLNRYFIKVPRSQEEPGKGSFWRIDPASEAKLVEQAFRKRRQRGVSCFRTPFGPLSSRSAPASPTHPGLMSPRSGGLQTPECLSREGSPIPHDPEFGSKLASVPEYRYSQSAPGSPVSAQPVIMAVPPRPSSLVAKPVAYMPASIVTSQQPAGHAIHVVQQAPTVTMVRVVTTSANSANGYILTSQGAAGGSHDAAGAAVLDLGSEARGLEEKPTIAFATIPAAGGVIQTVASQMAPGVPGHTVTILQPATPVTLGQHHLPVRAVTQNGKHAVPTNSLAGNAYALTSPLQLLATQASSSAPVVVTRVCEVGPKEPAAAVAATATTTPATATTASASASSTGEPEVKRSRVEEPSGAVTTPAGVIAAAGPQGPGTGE
inactive: [1] -0.002 | filanesib 0.361 | idasanutlin -0.123 | alisertib -0.038 | [2] 0.526 | gefitinib 0.516 | [3] 0.774 | lapatinib 0.085 | pictilisib 0.584
active: zotarolimus 1

HDHD2 (UniProt Q9H0R4)
UniProt Q9H0R4, sequence (Q9H0R4 whole entry, looked up): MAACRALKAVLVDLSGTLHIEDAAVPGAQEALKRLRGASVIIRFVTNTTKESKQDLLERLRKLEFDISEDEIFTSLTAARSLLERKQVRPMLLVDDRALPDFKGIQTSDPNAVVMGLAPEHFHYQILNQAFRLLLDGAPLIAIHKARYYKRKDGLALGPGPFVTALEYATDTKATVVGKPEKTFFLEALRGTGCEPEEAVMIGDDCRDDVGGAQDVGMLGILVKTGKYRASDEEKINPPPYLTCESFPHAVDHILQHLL
inactive: [1] 0.048 | filanesib -0.097 | zotarolimus -0.027 | idasanutlin 0.006 | alisertib -0.06 | [2] -0.007 | gefitinib 0.024 | [3] 0.085 | lapatinib -0.03 | pictilisib -0.011

FECH isoform 2 (UniProt P22830)
inactive: [1] 0.159 | filanesib -0.188 | zotarolimus 0.082 | idasanutlin -0.127 | alisertib -0.185 | [2] 0.363 | gefitinib 0.153 | [3] 0.062 | lapatinib 0.269 | pictilisib 0.396

GPX4 (UniProt P36969)
inactive: [1] -0.035 | filanesib -0.011 | idasanutlin 0.032 | alisertib -0.02 | [2] 0.003 | gefitinib -0.004 | [3] 0.076 | lapatinib -0.036 | pictilisib -0.034
active: zotarolimus -0.248

IFT74 (UniProt Q96LB3)
inactive: [1] 0.083 | filanesib -0.014 | zotarolimus 0.019 | idasanutlin -0.058 | alisertib -0.102 | [2] 0.339 | gefitinib 0.035 | [3] 0.024 | lapatinib -0.025 | pictilisib 0.052

GLUL (UniProt P15104)
active: [3] -0.225
inactive: [1] 0.11 | filanesib 0.002 | zotarolimus -0.154 | idasanutlin 0.032 | alisertib -0.013 | [2] -0.061 | gefitinib 0.01 | lapatinib -0.032 | pictilisib -0.001

HHEX (UniProt Q03014)
inactive: [1] 0.178 | filanesib -0.007 | zotarolimus -0.102 | idasanutlin 0.035 | alisertib 0.002 | [2] -0.04 | gefitinib -0.016 | [3] 0.053 | lapatinib -0.004 | pictilisib -0.012

GALC (UniProt P54803)
UniProt P54803, sequence (P54803 whole entry, looked up): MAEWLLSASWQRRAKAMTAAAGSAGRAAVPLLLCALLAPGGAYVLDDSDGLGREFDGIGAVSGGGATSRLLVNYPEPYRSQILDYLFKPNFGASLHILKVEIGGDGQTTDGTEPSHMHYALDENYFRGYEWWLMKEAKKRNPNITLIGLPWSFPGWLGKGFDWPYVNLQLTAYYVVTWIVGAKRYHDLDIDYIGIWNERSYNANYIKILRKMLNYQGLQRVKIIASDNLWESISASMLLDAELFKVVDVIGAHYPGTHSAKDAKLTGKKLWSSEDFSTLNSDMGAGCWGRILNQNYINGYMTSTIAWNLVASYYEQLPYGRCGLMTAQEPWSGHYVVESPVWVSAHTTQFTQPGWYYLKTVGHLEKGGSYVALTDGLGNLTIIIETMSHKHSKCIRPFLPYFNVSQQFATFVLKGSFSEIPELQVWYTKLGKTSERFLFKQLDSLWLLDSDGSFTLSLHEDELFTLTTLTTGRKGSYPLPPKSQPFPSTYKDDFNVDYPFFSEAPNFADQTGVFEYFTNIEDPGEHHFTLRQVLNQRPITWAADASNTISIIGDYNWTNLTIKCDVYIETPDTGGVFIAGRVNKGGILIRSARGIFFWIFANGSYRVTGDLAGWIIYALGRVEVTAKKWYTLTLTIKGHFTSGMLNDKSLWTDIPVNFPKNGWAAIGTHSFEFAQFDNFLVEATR
inactive: [1] 0.007 | filanesib -0.017 | zotarolimus -0.071 | idasanutlin -0.121 | alisertib 0.049 | [2] 0.099 | gefitinib -0.014 | [3] 0.066 | lapatinib 0.042 | pictilisib 0.159

GNAI3 (UniProt P08754)
UniProt P08754, sequence (P08754 whole entry, looked up): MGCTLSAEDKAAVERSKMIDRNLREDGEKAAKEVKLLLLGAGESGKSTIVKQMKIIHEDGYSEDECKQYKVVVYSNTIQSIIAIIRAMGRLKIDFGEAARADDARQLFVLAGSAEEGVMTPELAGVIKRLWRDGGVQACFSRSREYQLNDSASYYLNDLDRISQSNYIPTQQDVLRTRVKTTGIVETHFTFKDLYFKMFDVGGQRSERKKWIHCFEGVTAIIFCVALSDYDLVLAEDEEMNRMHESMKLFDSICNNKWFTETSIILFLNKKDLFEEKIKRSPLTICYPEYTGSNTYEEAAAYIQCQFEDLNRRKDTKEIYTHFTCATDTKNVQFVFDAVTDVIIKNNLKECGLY
inactive: [1] -0.041 | filanesib -0.002 | zotarolimus -0.081 | idasanutlin -0.004 | alisertib -0.124 | [2] 0.066 | gefitinib 0.118 | [3] -0.013 | lapatinib 0.009 | pictilisib 0.059

GLCCI1 (UniProt Q86VQ1)
inactive: [1] 0.009 | filanesib 0.052 | zotarolimus 0.067 | idasanutlin 0.11 | alisertib -0.025 | [2] -0.096 | gefitinib 0.109 | [3] 0.083 | lapatinib -0.02 | pictilisib -0.039

FKBP7 (UniProt Q9Y680)
inactive: [1] -0.152 | filanesib -0.036 | zotarolimus -0.029 | idasanutlin 0.047 | alisertib -0.063 | [2] 0.047 | gefitinib 0.086 | [3] 0.003 | lapatinib -0.065 | pictilisib -0.007

HMG20A (UniProt Q9NP66)
inactive: [1] -0.045 | filanesib 0.05 | zotarolimus 0.078 | idasanutlin -0.21 | alisertib -0.016 | [2] 0.147 | gefitinib 0.065 | [3] -0.021 | lapatinib -0.088 | pictilisib 0.145

FLNA (UniProt P21333)
inactive: [1] 0.042 | filanesib 0.026 | zotarolimus 0.043 | idasanutlin -0.066 | alisertib 0.036 | [2] 0.039 | gefitinib 0.03 | [3] -0.095 | lapatinib -0.049 | pictilisib 0.031

HAX1 (UniProt O00165)
UniProt O00165, sequence (O00165 whole entry, looked up): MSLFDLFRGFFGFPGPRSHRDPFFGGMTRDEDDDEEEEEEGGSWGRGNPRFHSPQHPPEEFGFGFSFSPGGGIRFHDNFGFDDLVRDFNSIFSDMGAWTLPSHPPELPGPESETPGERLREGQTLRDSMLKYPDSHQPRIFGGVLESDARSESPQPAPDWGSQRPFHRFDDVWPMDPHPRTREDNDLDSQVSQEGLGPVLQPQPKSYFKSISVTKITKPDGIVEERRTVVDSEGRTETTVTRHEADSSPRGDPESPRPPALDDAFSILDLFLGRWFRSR
inactive: [1] -0.056 | filanesib 0.017 | zotarolimus 0.004 | idasanutlin 0.04 | alisertib -0.007 | [2] -0.311 | gefitinib -0.041 | [3] -0.014 | lapatinib -0.015 | pictilisib -0.145

HADHA (UniProt P40939)
inactive: [1] 0.267 | filanesib 0.082 | zotarolimus 0.081 | idasanutlin -0.321 | alisertib -0.035 | [2] 0.155 | gefitinib 0.209 | [3] -0.088 | lapatinib 0.148 | pictilisib 0.425

HRAS (UniProt P01112)
inactive: [1] 0.008 | filanesib -0.023 | zotarolimus -0.049 | idasanutlin 0.075 | alisertib -0.157 | [2] -0.044 | gefitinib 0.021 | [3] -0.015 | lapatinib 0.076 | pictilisib 0.012

HMGB3 (UniProt O15347)
UniProt O15347, sequence (O15347 whole entry, looked up): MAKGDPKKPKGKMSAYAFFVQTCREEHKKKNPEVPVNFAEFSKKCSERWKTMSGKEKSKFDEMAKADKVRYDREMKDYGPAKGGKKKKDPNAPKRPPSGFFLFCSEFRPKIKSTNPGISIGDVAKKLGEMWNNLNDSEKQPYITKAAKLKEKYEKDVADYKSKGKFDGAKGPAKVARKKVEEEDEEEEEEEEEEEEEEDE
inactive: [1] 0.037 | filanesib -0.001 | zotarolimus 0.012 | idasanutlin 0.045 | alisertib -0.064 | [2] -0.031 | gefitinib -0.033 | [3] 0 | lapatinib 0.062 | pictilisib -0.044

FEN1 (UniProt P39748)
UniProt P39748, sequence (P39748 whole entry, looked up): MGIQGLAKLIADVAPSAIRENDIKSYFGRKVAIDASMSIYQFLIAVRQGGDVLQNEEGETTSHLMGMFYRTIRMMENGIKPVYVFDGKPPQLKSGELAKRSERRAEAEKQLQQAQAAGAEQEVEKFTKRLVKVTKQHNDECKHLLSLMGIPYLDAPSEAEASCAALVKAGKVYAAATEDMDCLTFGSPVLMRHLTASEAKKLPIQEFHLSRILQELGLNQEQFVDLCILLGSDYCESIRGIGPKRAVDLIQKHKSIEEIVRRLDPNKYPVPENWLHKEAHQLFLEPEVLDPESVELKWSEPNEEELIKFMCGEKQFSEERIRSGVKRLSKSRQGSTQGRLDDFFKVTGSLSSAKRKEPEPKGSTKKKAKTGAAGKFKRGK
inactive: [1] 0.06 | filanesib -0.215 | zotarolimus 0.027 | idasanutlin -0.099 | alisertib 0.019 | [2] 0.039 | gefitinib -0.029 | [3] 0.096 | lapatinib -0.098 | pictilisib -0.005

GSK3A (UniProt P49840)
UniProt P49840, sequence (P49840 whole entry, looked up): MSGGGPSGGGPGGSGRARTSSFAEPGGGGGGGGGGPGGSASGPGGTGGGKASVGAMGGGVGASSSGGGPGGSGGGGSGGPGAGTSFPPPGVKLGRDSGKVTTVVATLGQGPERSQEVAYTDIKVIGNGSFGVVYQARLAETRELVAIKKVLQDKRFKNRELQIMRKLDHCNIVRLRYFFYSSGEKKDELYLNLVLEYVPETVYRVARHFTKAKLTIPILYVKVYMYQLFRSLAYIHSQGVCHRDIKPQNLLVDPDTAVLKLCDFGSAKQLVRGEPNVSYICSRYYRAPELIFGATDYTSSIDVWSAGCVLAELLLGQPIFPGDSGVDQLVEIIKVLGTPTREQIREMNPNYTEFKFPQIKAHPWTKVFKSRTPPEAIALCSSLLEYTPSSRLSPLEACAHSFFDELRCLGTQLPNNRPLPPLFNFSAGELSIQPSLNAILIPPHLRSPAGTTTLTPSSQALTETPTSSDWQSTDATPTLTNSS
inactive: [1] -0.028 | filanesib -0.087 | zotarolimus -0.029 | idasanutlin -0.107 | alisertib 0.051 | [2] 0.088 | gefitinib -0.008 | [3] 0.045 | lapatinib -0.016 | pictilisib 0.188

GALNT11 (UniProt Q8NCW6)
UniProt Q8NCW6, sequence (Q8NCW6 whole entry, looked up): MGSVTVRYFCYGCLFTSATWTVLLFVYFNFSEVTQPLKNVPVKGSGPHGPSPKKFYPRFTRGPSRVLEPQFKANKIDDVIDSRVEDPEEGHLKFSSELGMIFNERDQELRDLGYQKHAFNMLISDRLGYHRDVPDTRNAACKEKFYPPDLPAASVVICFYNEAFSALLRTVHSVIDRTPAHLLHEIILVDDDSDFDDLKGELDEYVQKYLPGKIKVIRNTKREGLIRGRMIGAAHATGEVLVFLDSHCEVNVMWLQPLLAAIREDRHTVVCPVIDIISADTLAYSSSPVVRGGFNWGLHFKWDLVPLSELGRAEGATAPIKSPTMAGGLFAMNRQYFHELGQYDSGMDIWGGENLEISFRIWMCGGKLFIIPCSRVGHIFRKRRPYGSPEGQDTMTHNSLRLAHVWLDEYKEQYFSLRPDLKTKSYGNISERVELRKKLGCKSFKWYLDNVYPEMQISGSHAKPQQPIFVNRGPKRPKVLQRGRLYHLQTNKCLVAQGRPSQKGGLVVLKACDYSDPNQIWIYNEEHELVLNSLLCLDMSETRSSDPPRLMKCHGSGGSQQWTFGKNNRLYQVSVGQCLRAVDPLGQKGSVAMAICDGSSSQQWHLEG
inactive: [1] -0.012 | filanesib -0.028 | zotarolimus -0.019 | idasanutlin -0.042 | alisertib 0 | [2] 0.052 | gefitinib 0.013 | [3] 0.062 | lapatinib -0.011 | pictilisib 0.026

GCLM (UniProt P48507)
inactive: [1] 0.066 | filanesib -0.004 | zotarolimus 0.071 | idasanutlin -0.124 | alisertib -0.003 | [2] 0.026 | gefitinib 0.06 | [3] -0.057 | lapatinib 0.011 | pictilisib 0.046

FARS2 (UniProt O95363)
UniProt O95363, sequence (O95363 whole entry, looked up): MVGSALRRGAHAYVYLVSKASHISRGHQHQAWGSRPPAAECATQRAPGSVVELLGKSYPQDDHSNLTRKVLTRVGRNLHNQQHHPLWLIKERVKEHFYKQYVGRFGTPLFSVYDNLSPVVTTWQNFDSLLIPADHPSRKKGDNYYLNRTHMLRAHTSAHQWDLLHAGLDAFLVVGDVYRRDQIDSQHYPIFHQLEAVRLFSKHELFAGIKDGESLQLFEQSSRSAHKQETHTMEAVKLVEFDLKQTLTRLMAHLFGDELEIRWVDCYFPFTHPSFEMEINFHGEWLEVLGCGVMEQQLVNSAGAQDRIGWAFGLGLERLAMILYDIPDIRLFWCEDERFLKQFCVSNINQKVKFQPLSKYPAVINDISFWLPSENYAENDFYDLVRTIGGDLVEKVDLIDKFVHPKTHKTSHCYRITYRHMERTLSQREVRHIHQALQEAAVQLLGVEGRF
inactive: [1] -0.171 | filanesib -0.122 | zotarolimus -0.049 | idasanutlin -0.076 | alisertib 0.137 | [2] 0.033 | gefitinib -0.114 | [3] 0.113 | lapatinib -0.061 | pictilisib 0.071

HRC (UniProt P23327)
inactive: [1] -0.089 | filanesib 0.019 | zotarolimus -0.032 | idasanutlin 0.035 | alisertib -0.059 | [2] -0.008 | gefitinib 0.035 | [3] -0.007 | lapatinib -0.039 | pictilisib 0.017

HDAC6 (UniProt Q9UBN7)
inactive: filanesib 0.006 | zotarolimus 0.008 | idasanutlin -0.055 | alisertib -0.097 | [2] 0.028 | gefitinib 0.043 | [3] -0.027 | lapatinib 0.016 | pictilisib 0.062
active: [1] 0.676

HNRNPUL1 (UniProt Q9BUJ2)
inactive: [1] 0.033 | filanesib 0.047 | zotarolimus -0.043 | idasanutlin 0.03 | alisertib 0.01 | [2] 0.023 | gefitinib -0.02 | [3] 0.009 | lapatinib 0.031 | pictilisib 0.014

H2AFX (UniProt P16104)
inactive: [1] -0.06 | filanesib 0.393 | zotarolimus -0.3 | idasanutlin 0.484 | alisertib -0.007 | [2] -0.136 | gefitinib 0.049 | [3] -0.361 | lapatinib 0.054 | pictilisib -0.215

FKBP4 (UniProt Q02790)
UniProt Q02790, sequence (Q02790 whole entry, looked up): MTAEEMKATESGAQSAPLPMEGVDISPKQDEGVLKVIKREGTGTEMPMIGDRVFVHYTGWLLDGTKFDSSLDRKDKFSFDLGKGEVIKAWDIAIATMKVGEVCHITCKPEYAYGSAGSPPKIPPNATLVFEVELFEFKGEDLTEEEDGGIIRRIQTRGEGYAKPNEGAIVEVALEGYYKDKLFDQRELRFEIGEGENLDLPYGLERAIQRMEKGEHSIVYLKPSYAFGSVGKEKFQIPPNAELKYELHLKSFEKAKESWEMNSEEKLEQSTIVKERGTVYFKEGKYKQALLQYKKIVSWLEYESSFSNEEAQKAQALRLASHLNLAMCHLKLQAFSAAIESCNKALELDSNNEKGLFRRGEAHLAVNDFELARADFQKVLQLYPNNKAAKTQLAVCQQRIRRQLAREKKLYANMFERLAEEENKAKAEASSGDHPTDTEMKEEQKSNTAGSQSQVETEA
inactive: [1] 0.015 | filanesib -0.066 | zotarolimus 0.077 | idasanutlin -0.048 | alisertib -0.018 | [2] 0.031 | gefitinib 0.008 | [3] 0.009 | lapatinib -0.062 | pictilisib 0.027

HSPA8 (UniProt E9PK54)
inactive: [1] 0.011 | filanesib 0.033 | zotarolimus -0.015 | idasanutlin -0.037 | alisertib -0.186 | [2] -0.208 | gefitinib -0.077 | [3] -0.002 | lapatinib 0.17 | pictilisib -0.071
